# Many of the other results were omitted from the sample, so the strongest signals are more common in it than they were.
# B1: Agalectin (Anopheles gambiae) (protein)
# chain: MSNRPFTAKFPRYPENGDEVFIRGKLKDDAKSFSVNFCLPRPAQVAEHQTPPYIALHFKTIYDERDDTSRVVLNWKNLQWQQEEVLDNYWHVDRSQTFRVVFRLHEDCIKVFVNSVDHPPDYQFPVQLPLDQIESIELWDDVEHVEEISFRYDNGNSY
# Key:
# Test in all cases: glycan array binding signal (z-score within array); higher = stronger binding
# Settings in all cases: glycan notation: IUPAC condensed, linker removed
# [1] = target: Fuc(a1-2)Gal(b1-3)GlcNAc(b1-2)Man(a1-3)[Fuc(a1-2)Gal(b1-3)GlcNAc(b1-2)Man(a1-6)]Man(b1-4)GlcNAc(b1-4)GlcNAc
# How it was run: (§1)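 Glycan array data came from 3228 arrays in the Consortium for Functional Glycomics database, and only arrays with an available protein sequence were kept. Glycan names were put into IUPAC-condensed notation, and columns mapping to the same glycan were averaged. The binding signal is a within-array Z-score, averaged across arrays of one protein sequence run at different concentrations or buffers and across linkers. A negative Z-score can be read as non-binding.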
# [2] = target: Fuc(a1-2)Gal(b1-3)GlcNAc(b1-3)[Fuc(a1-2)Gal(b1-3)GlcNAc(b1-6)]GalNAc
# How it was run: as §1
# [3] = target: Fuc(a1-2)Gal(b1-4)GlcNAc(b1-3)Gal(b1-4)GlcNAc(b1-2)Man(a1-3)[Fuc(a1-2)Gal(b1-4)GlcNAc(b1-3)Gal(b1-4)GlcNAc(b1-2)Man(a1-6)]Man(b1-4)GlcNAc(b1-4)GlcNAc
# How it was run: as §1
# [4] = target: Fuc(a1-2)Gal(b1-4)GlcNAc(b1-3)[Fuc(a1-2)Gal(b1-4)GlcNAc(b1-6)]GalNAc
# How it was run: as §1
# [5] = target: Fuc(a1-2)Gal(b1-4)GlcNAc6S
# How it was run: as §1
# [6] = target: Fuc(a1-2)Gal6S(b1-3)GlcNAc6S
# How it was run: as §1
# [7] = target: Fuc(a1-2)[GalNAc(a1-3)]Gal(b1-4)GlcNAc(b1-6)GalNAc
# How it was run: as §1
# [8] = target: Fuc(a1-2)[GalNAc(a1-3)]Gal(b1-4)[Fuc(a1-3)]GlcNAc(b1-3)GalNAc
# How it was run: as §1
# Fuc(a1-3)GlcNAc = target: Fuc(a1-3)GlcNAc
# How it was run: as §1
# [9] = target: Fuc(a1-3)[Gal(b1-4)]Glc6S
# How it was run: as §1
# [10] = target: Fuc(a1-3)[Gal(b1-4)]GlcNAc6S
# How it was run: as §1
# [11] = target: Fuc(a1-3)[Gal3S(b1-4)]GlcNAc6S
# How it was run: as §1
# [12] = target: Gal(a1-3)Gal(b1-4)[Fuc(a1-3)]GlcNAc
# How it was run: as §1
# Gal(b1-3)GalNAc = target: Gal(b1-3)GalNAc
# How it was run: as §1
# [13] = target: Gal(b1-3)GalNAc(a1-3)[Fuc(a1-2)]Gal(b1-4)Glc
# How it was run: as §1
# [14] = target: Gal(b1-3)GlcNAc(b1-2)Man(a1-3)[Gal(b1-3)GlcNAc(b1-2)Man(a1-6)]Man(b1-4)GlcNAc(b1-4)GlcNAc
# How it was run: as §1
# [15] = target: Gal(b1-3)GlcNAc(b1-3)Gal(b1-4)GlcNAc
# How it was run: as §1
# [16] = target: Gal(b1-3)GlcNAc(b1-3)Gal(b1-4)GlcNAc(b1-2)[Gal(b1-3)GlcNAc(b1-3)Gal(b1-4)GlcNAc(b1-6)]Man(a1-6)[Gal(b1-3)GlcNAc(b1-3)Gal(b1-4)GlcNAc(b1-2)Man(a1-3)]Man(b1-4)GlcNAc(b1-4)[Fuc(a1-6)]GlcNAc
# How it was run: as §1
# [17] = target: Gal(b1-3)GlcNAc(b1-6)[Gal(b1-3)]GalNAc
# How it was run: as §1
# Gal(b1-3)GlcNAc6S = target: Gal(b1-3)GlcNAc6S
# How it was run: as §1
# [18] = target: Gal(b1-3)[Neu5Ac(b2-6)]GalNAc
# How it was run: as §1
# [19] = target: Gal(b1-4)GlcNAc(b1-2)Man(a1-6)[GlcNAc(b1-2)Man(a1-3)]Man(b1-4)GlcNAc(b1-4)GlcNAc
# How it was run: as §1
# [20] = target: Gal(b1-4)GlcNAc(b1-3)Gal(b1-4)GlcNAc(b1-3)Gal(b1-4)GlcNAc(b1-2)Man(a1-3)[Gal(b1-4)GlcNAc(b1-3)Gal(b1-4)GlcNAc(b1-3)Gal(b1-4)GlcNAc(b1-2)Man(a1-6)]Man(b1-4)GlcNAc(b1-4)GlcNAc
# How it was run: as §1
# [21] = target: Gal(b1-4)GlcNAc(b1-3)Gal(b1-4)GlcNAc(b1-3)Gal(b1-4)GlcNAc(b1-3)Gal(b1-4)GlcNAc(b1-2)Man(a1-3)[Gal(b1-4)GlcNAc(b1-3)Gal(b1-4)GlcNAc(b1-3)Gal(b1-4)GlcNAc(b1-3)Gal(b1-4)GlcNAc(b1-2)Man(a1-6)]Man(b1-4)GlcNAc(b1-4)[Fuc(a1-6)]GlcNAc
# How it was run: as §1
# [22] = target: Gal(b1-4)GlcNAc(b1-3)Gal(b1-4)GlcNAc(b1-3)Gal(b1-4)GlcNAc(b1-3)Gal(b1-4)GlcNAc(b1-2)[Gal(b1-4)GlcNAc(b1-3)Gal(b1-4)GlcNAc(b1-3)Gal(b1-4)GlcNAc(b1-3)Gal(b1-4)GlcNAc(b1-6)]Man(a1-6)[Gal(b1-4)GlcNAc(b1-3)Gal(b1-4)GlcNAc(b1-3)Gal(b1-4)GlcNAc(b1-3)Gal(b1-4)GlcNAc(b1-2)Man(a1-3)]Man(b1-4)GlcNAc(b1-4)[Fuc(a1-6)]GlcNAc
# How it was run: as §1
# [23] = target: Gal(b1-4)GlcNAc(b1-3)GalNAc
# How it was run: as §1
# Gal(b1-6)Gal = target: Gal(b1-6)Gal
# How it was run: as §1
# Gal6P(b1-4)GlcNAc = target: Gal6P(b1-4)GlcNAc
# How it was run: as §1
# GalNAc(a1-3)Gal = target: GalNAc(a1-3)Gal
# How it was run: as §1
# GalNAc(b1-3)Gal = target: GalNAc(b1-3)Gal
# How it was run: as §1
binder,measurement,setting,value
B1,glycan array binding signal (z-score),[1],5.71
same,glycan array binding signal (z-score),[2],4.19
same,glycan array binding signal (z-score),[3],-0.148
same,glycan array binding signal (z-score),[4],-0.321
same,glycan array binding signal (z-score),[5],-0.769
same,glycan array binding signal (z-score),[6],-0.208
same,glycan array binding signal (z-score),[7],0.074
same,glycan array binding signal (z-score),[8],-0.12
same,glycan array binding signal (z-score),Fuc(a1-3)GlcNAc,-1.07
same,glycan array binding signal (z-score),[9],-0.632
same,glycan array binding signal (z-score),[10],0.34
same,glycan array binding signal (z-score),[11],-0.759
same,glycan array binding signal (z-score),[12],-0.066
same,glycan array binding signal (z-score),Gal(b1-3)GalNAc,-0.47
same,glycan array binding signal (z-score),[13],-0.559
same,glycan array binding signal (z-score),[14],1.66
same,glycan array binding signal (z-score),[15],-0.854
same,glycan array binding signal (z-score),[16],3.14
same,glycan array binding signal (z-score),[17],-1.37
same,glycan array binding signal (z-score),Gal(b1-3)GlcNAc6S,-1.14
same,glycan array binding signal (z-score),[18],0.408
same,glycan array binding signal (z-score),[19],-0.688
same,glycan array binding signal (z-score),[20],2.89
same,glycan array binding signal (z-score),[21],3.26
same,glycan array binding signal (z-score),[22],-0.07
same,glycan array binding signal (z-score),[23],-0.509
same,glycan array binding signal (z-score),Gal(b1-6)Gal,-1.18
same,glycan array binding signal (z-score),Gal6P(b1-4)GlcNAc,-0.335
same,glycan array binding signal (z-score),GalNAc(a1-3)Gal,-0.221
same,glycan array binding signal (z-score),GalNAc(b1-3)Gal,-0.678
